The whole screen tested about 16,000 compounds, of which about 2,600 (16%) were called active. Inconclusive results (about 20%) are left out. The list is a sample of the results. A number with no mark means an inactive call. Calls come from the whole dose curve; as a rule, active = well fitted curve in the direction sought with a large enough effect; inconclusive = small, poorly fitted or top-dose-only effect, or effect the other way; inactive = no such curve, though single readings can be large or run the other way. Peptide text beside a SMILES is read from it. * marks the point of attachment. Boc = CC(C)(C)OC(=O)*
Molecular target: Cytochrome P450 2D6 (Homo sapiens) (UniProt P10635)
Assay: Cytochrome panel assay with activity outcomes
Details: recombinant CYP, pro-luciferin dealkylation, luminescence, p450-cyp2d6; series mostly up to 57.1 µM; activity, negative = inhibition: at the top concentration
% is set by controls: 0 for no effect and ±100 for the full control effect.

Cytochrome P450 2D6 (Homo sapiens), sequence (P10635 whole entry, looked up): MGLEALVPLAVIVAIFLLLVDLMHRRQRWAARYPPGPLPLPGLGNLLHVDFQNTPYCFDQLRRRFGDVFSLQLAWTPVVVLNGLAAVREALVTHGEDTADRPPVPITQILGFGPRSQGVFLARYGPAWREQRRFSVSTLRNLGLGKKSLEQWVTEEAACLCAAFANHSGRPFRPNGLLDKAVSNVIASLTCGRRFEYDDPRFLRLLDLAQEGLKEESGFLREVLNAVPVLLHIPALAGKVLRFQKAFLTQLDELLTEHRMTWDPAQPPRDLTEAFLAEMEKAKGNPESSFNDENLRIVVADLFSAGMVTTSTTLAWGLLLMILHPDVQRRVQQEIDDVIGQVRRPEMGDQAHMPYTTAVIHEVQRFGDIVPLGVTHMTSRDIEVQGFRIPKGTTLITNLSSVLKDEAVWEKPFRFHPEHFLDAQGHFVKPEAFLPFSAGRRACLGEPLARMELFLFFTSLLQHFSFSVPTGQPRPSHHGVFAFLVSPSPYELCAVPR

| SMILES | activity, negative = inhibition | AC50 |
| --- | --- | --- |
| C[C@@H](C(=O)Nc1ccc2ccccc2c1)[C@H]1C[C@]1(C)[C@H](NC(=O)Oc1ccc(F)cc1)c1ccccc1 | – | 2510 nM (active) |
| Cc1cc(C)n(CC(=O)N/N=C/c2ccco2)n1 | 8.84% | – |
| COc1cccc(Sc2cc(N3CCOCC3)nc(-c3ccccc3)n2)c1 | -3.46% | – |
| CCOC(=O)CSc1nc(-c2ccccc2)nc2ccccc12 | -8.14% | – |
| COc1ccc(CNc2ncncc2-c2ccccc2C(F)(F)F)c(OC)c1 | – | 398 nM (active) |
| OC(COCC1COc2ccccc2O1)CN1CCc2ccccc2C1 (stereo unspecified) | – | 447 nM (active) |
| Cn1cccc1C(=O)N1CCC2(CC1)CCN(c1ccc(-c3ccccc3)cc1)CC2 | -0.937% | – |
| CCCN1CCC(=NNC(=O)c2ccc(Br)o2)CC1 | – | 7080 nM (active) |
| CC(C)C(NC(=O)OC(C)(C)C)C(=O)N1CCCC1C(=O)NC(Cc1ccccc1)C(N)=O (stereo not drawn) (Boc-Val-Pro-Phe-NH2; configuration not given here) | -3.72% | – |
| CCNCc1cc(OCC)c(OCC(=O)NCCc2ccccc2)cc1Cl | – | 12600 nM (active) |
| CC1(C)Cc2c(sc3nc(-c4ccccc4)n(N)c(=O)c23)CO1 | -5.96% | – |
| COC(=O)N1CCC[C@@]2(CCN(C(=O)Nc3ccc(OC)cc3)C2)C1 | -5.4% | – |
| COc1ncc2nc(-c3cccs3)c(=O)n(C)c2n1 | -1.28% | – |
| O=C1CC2(CCCC2)CC(=O)N1CCNC[C@H]1COc2ccccc2O1 | – | 126 nM (active) |
| CC1(C)C(=O)N(CCN2CCC(C(=O)c3ccc(F)cc3)CC2)c2ccccc21 | – | 1260 nM (active) |
| CC(C)c1nc2oc3ccccc3c(=O)c2c(=O)n1-c1ccccc1 | 1.39% | – |
| Cn1c(=O)[nH]c2ncn(C)c2c1=O | 7.29% | – |
| N#CCCn1c(=O)c(-c2cc(F)cc(F)c2)nc2cnc(Nc3ccccc3)nc21 | 1.97% | – |
| CN1CCC(=C2c3ccccc3C=Cc3ccccc32)CC1 | – | 2510 nM (active) |
| CCc1cc2c(NCc3ccco3)ncnc2s1 | – | 17800 nM (active) |
| NCCNC(=O)c1ncsc1-c1cccc(F)c1 | -0.237% | – |
| O=C(NN1C(=O)c2ccccc2C1=O)C1CCCCC1 | -6.28% | – |

| SMILES | activity, negative = inhibition | AC50 |
| --- | --- | --- |
| CCOc1ccc(C(=O)Nc2ccccc2N2CCCC2)cc1 | – | 3160 nM (active) |
| CC(=O)ON(C(C)=O)S(=O)(=O)c1ccc(Cl)cc1 | 12.6% | – |
| c1cncc(-c2cc(-c3cc(-c4cccnc4)n[nH]3)[nH]n2)c1 | -12.7% [at 11.4 µM] | – |
| Cc1nc2cncnc2n(Cc2ccccc2)c1=O | -16.4% | – |
| CCOc1ccc(C2=[N+]([O-])C(C)(C)N(O)C2(C)C)cc1 | -0.754% | – |
| CCOC(=O)c1cnc2c(cnn2C)c1NCCCN(C)C | -15.8% | – |
| CN(C)c1ncc2nc(-c3ccccc3)c(=O)n(CCC#N)c2n1 | – | 1000 nM (active) |
| N[C@@H](Cc1cccc([N+](=O)[O-])c1)C(=O)O | 1.07% [at 11.4 µM] | – |
| Cc1cccc(-n2ncc3c(Nc4c(C)n(C)n(-c5ccccc5)c4=O)ncnc32)c1 | 3.47% | – |
| CO[C@H]1COC(=O)C/C=C\[C@H](C)[C@@H](NS(=O)(=O)c2ccc(C)cc2)COC(=O)CCC[C@@H]1C | 8.76% [at 11.4 µM] | – |
| O=c1cnc2cnc(Oc3ccccc3)nc2n1CCc1ccccc1 | -4.72% | – |
| Cc1cc2ccccn2c1C(=O)c1ccc(Cl)cc1 | – | 17800 nM (active) |
| COCCn1c(=O)c(-c2ccc(Cl)cc2)nc2cncnc21 | -16.2% | – |
| COc1ccc(-c2nc3cnc(Nc4ccccc4)nc3n(Cc3cccs3)c2=O)cc1 | 0.596% | – |
| COC(=O)[C@@H]1C[C@H]1[C@@H](NC(=O)c1cc(C)on1)c1ccccc1 | -20.1% | – |
| Cc1noc(C)c1-c1cc(NCc2cccnc2)ncn1 | 8.5% | – |
| COc1cccc(-c2nc(NC3CCNCC3)c3ccccc3n2)c1 | -11.3% | – |
| C/C(CCC(=O)OC[C@@H]1O[C@H](C#Cc2ccccc2)C=C[C@@H]1Oc1ccc(C)cc1)=N/OC[C@@H](C)[C@H](OCc1ccccc1)C(C)C | -14.2% [at 11.4 µM] | – |
| Cc1cccc2c(SCC(=O)NCC3CCCO3)nc(-c3ccc(F)cc3)nc12 (stereo unspecified) | -24.8% | – |
| COc1ccc(CO/N=C/c2c(C)[nH]c(=O)[nH]c2=O)cc1 | -6.51% | – |
| COc1cccc(/C(O)=C2/C(=O)C(=O)N(c3cc(C)on3)C2c2cccs2)c1 (stereo unspecified) | -0.296% | – |
| Cc1ccc2c(c1)NCC(C(=O)NC1CCCCC1)O2 (stereo unspecified) | -7.97% | – |

| SMILES | activity, negative = inhibition | AC50 |
| --- | --- | --- |
| O=C(O)c1ccccc1C(=O)Nc1cc2c(cc1Br)-c1ccccc1C2=O | 16.7% [at 11.4 µM] | – |
| Cc1cc(N)n(-c2ccc3ccccc3c2)n1 | -17.4% | – |
| CCCN(C(=S)Nc1ccccc1)C1CCS(=O)(=O)C1 (stereo unspecified) | -4.85% | – |
| CS(=O)(=O)N1CCN(c2c(Cl)cccc2[N+](=O)[O-])CC1 | -12.4% | – |
| O=C(c1csnn1)N1CCC2(CC1)CCN(c1ccncc1)CC2 | -18.6% | – |
| CCOc1cc(CNCCc2ccc(S(N)(=O)=O)cc2)cc(Cl)c1OCc1ccccc1 | – | 355 nM (active) |
| COc1ccc2c(c1)CCc1sc(NC(=O)c3ccc(C)cc3)nc1-2 | -10.9% | – |
| CCOC(=O)CSc1nnc(Cc2cc(=O)[nH]c(=O)[nH]2)n1-c1cccc(OC)c1 | 0.419% | – |
| CNC(=S)N1CCN(c2cccc(OC)c2)CC1 | -11.4% | – |
| CN1CCN(C(=O)c2ccc3c(=O)n4c(nc3c2)CCCCC4)CC1 | 5.28% | – |
| O=C(OCc1ccc(Cl)cc1)c1ccccc1C(=O)c1ccccc1 | -25% | – |
| O=c1c2ccccc2nc2n1CCc1c-2[nH]c2ccccc12 | -4.05% | – |
| Cc1ccc(-c2nn(-c3ccccc3)cc2/C=N/NS(=O)(=O)c2ccccc2)cc1 | -8.24% | – |
| CC1CCN(c2ccccc2NC(=S)NC(=O)c2cccs2)CC1 | – | 200 nM (active) |
| NC(=O)C1CCN(C(=O)OCc2ccccc2)CC1 | 8.02% | – |
| Cc1cnc(CNc2cc(-c3ccccc3Cl)ncn2)cn1 | -20.6% | – |
| Cc1cc(NC(=O)c2ccco2)ccc1-n1cnnn1 | -7.42% | – |
| Cn1c(=O)c(-c2ccc(F)cc2)nc2cncnc21 | -4.46% | – |
| COC(=O)c1sccc1-c1ccc(C(=O)Nc2cccc(Cl)c2)o1 | – | 15800 nM (active) |
| O=C(NCCCN1CCCC1=O)Nc1ccc(F)c(Cl)c1 | 0.447% | – |
| O=S(=O)(N/N=C\c1cn(-c2ccccc2)nc1-c1ccccc1)c1ccccc1 | – | 112 nM (active) |
| CCC(Sc1nc(=O)cc(N)n1CCc1ccccc1)C(=O)Nc1ccccc1C#N (stereo unspecified) | – | 15800 nM (active) |

| SMILES | activity, negative = inhibition | AC50 |
| --- | --- | --- |
| Cc1ccc(-c2nn3c(C)nnc3c3ccccc23)cc1S(=O)(=O)NCCN1CCOCC1 | -18% | – |
| CC1(C)CC(=O)C(C(c2cccc(O)c2O)C2C(=O)CC(C)(C)CC2=O)C(=O)C1 | -12.6% [at 11.4 µM] | – |
| COc1ccc(C(C(=O)NC2CCCCC2)N(C(=O)Cc2c[nH]c3ccccc23)c2ccc(NC(C)=O)cc2)cc1OC (stereo unspecified) | -30.5% | – |
| CN1C(=O)C(CC(=O)Nc2ccc(F)cc2)N(CCCc2ccccc2)C1=S (stereo unspecified) | – | 2000 nM (active) |
| CCCCOC(=O)c1ccc(NC(=S)NC(=O)c2c(Cl)cnn2C)cc1 | -16.6% | – |
| O=C(c1ccncc1)N1CCC2(CCCN(Cc3ccccc3)C2)CC1 | -1.35% | – |
| Cc1ccc(N(Cc2ccccc2)Cc2ccccc2)cc1 | 0.619% [at 11.4 µM] | – |
| N[C@@]1(C(=O)O)CN[C@H](C(=O)O)C1 | – | inactive |
| CCCN(C/C=C\I)[C@@H]1CCc2cccc(O)c2C1 | 5.27% | – |
| Cc1nn(-c2ccccc2)c(N2CCCCC2)c1/C=N/O | -4.1% | – |
| Cc1ccc(S(=O)(=O)NNc2ccccc2)cc1 | – | 7940 nM (active) |
| FC(F)(F)c1nc2ccccc2nc1N/N=C/c1ccc(Cl)cc1 | – | 631 nM (active) |
| Cc1ccc(S(=O)(=O)N[C@H](C(=O)O)C(C)C)cc1 | 3.72% [at 11.4 µM] | – |
| c1ccc(-c2csc(Nc3nc(N4CCOCC4)nc(N4CCOCC4)n3)n2)cc1 | 12.3% | – |
| O=C(N/N=C/c1c(Nc2cccc(C(F)(F)F)c2)nc2ccccn2c1=O)c1ccccc1 | -3.29% | – |
| CCCCn1c(NCc2ccccc2NS(=O)(=O)c2ccc(C)cc2)nc2ccccc21 | – | 501 nM (active) |
| CC(C)N=C(Nc1ccc(Cl)cc1)c1cccnc1 | -0.649% | – |
| Cc1ccc(CNC(=O)C2CCC(=O)N2C2CCCCC2)cc1 (stereo unspecified) | -21.6% | – |
| Cc1nc2ccccc2nc(C)c1=NO | -17.1% | – |
| O=C(O)c1cccnc1C(=O)O | 8.44% | – |
| COCCNc1ncnc2ccc(-c3cccc(NS(C)(=O)=O)c3)cc12 | -1.19% | – |
| COCCn1c(=O)c(-c2cccc(F)c2)nc2cncnc21 | -2.96% | – |

| SMILES | activity, negative = inhibition | AC50 |
| --- | --- | --- |
| CCN(CC)Cc1c(O)ccc2c(=O)c(Oc3ccccc3OC)coc12 | 6.48% | – |
| COc1ccc(NC(=O)c2cc(S(=O)(=O)N3CCS(=O)(=O)CC3)ccc2Cl)cc1 | 8.12% | – |
| CCN(CC)Cc1c(O)c(Cl)cc2c3c(c(=O)oc12)CCCC3 | – | 2510 nM (active) |
| O=S(=O)(Nc1cccnc1Cl)c1ccc2c(c1)OCCO2 | 0.444% | – |
| O=c1[nH]cc(CS(=O)(=O)Cc2c[nH]c(=O)[nH]c2=O)c(=O)[nH]1 | -1.45% [at 11.4 µM] | – |
| CC1CCCCN1c1cc(C#N)c(C#N)cc1[N+](=O)[O-] (stereo unspecified) | -1.76% | – |
| CCCCn1c(=N)n(CC(=O)c2ccco2)c2ccccc21 | – | 708 nM (active) |
| COc1ccc(NC(=O)N(C2CCCCC2)C(C)c2cccnc2)c(OC)c1 (stereo unspecified) | -19.7% | – |
| CCOC(=O)c1cc(CC)sc1NC(=O)C(c1ccccc1)c1ccccc1 | -0.533% | – |
| COc1cccc2c1OC1(C)CC2/C(=C(\C)O)C(=O)N1 (stereo unspecified) | 7.2% | – |
| COc1ccc(-c2nc3cnc(N4CCN(C)CC4)nc3n(C)c2=O)cc1 | -1.16% | – |
| CC(=O)OC[C@@H]1O[C@H](C/C=N\OC[C@@H](O)COCc2ccco2)C=C[C@@H]1OC(C)=O | -5.26% [at 11.4 µM] | – |
| COc1ccc(NC(=O)N2CC[C@@]3(CCCN(C(=O)c4ccc(OC)cc4)C3)C2)cc1 | 12.9% | – |
| CC(C)Oc1ccc(C2CC(=O)NC3=C2C(=O)CCC3)cc1 (stereo unspecified) | -8.75% | – |
| O=C(O)CCC(=O)c1ccc(Cl)cc1 | 11.7% [at 11.4 µM] | – |
| CC1(C)Oc2cc(N)c([N+](=O)[O-])cc2O1 | -5.57% | – |
| COC(=O)c1ccc(NC(C)=O)o1 | -1.04% | – |
| N#CCCn1c(=O)c(-c2ccc(F)cc2)nc2cnc(N3CCOCC3)nc21 | 3.46% | – |

Source: PubChem BioAssay AID1851 (National Center for Advancing Translational Sciences (NCATS), 2009)
